MLLE-PAM2 inh: inhibitors of microRNA-mediated deadenylation, human PABP1 MLLE binding; AID 588489; GST-MLLE / FITC-PAM2 fluorescence polarization; P11940; 360,000 compounds, 0.36% hits; inhibition, % at 20 µM; in the data active = inhibition above about 35%, passing the limit was not always enough;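 also: plate controls were DMSO wells with GST-MLLE for no effect and wells lacking GST-MLLE protein for full effect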
GRK2 aptamer HTS: human GRK2 inhibition via aptamer displacement. P25098. bead flow cytometry, FAM-aptamer displacement from GRK2. inhibition of aptamer binding, % at 10 µM. 330,000 compounds, 0.59% hits. AID 488847;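 active = inhibition of aptamer binding above 40%, roughly 3 SD of noise, on plates passing a quality check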;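 also: median bead fluorescence of bound FAM aptamer so fluorescent compounds give negative values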
eIF4H inh: inhibitors of RNA binding by human eIF4H. eIF4H fluorescence polarization binding assay. inhibition, % at 35 µM. AID 2012. Q15056. 290,000 compounds, 0.94% hits;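 also: calls also rest on retests at 20 µM and on dose response follow-up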
PABP polyA inh: blocks human PABP binding to poly(A) RNA. P11940. fluorescence polarization. inhibition, % at 35 µM. 290,000 compounds, 1% hits;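 also: calls also rest on retests at 20 µM and on dose response follow-up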
PERK inh: blocks human PERK kinase; AID 1416; Q9NZJ5; CHO PERK-DD fusion, SEAP luminescence translation reporter; 220,000 compounds, 0.17% hits; inhibition, % at 5.6 µM;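 active = inhibition above the mean inhibition of all tested compounds plus 3 SD, set separately per screening campaign, cut at about 2.9% in these data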;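 also: PERK kinase domain activated by AP20187 dimerizer at 100 nM; 0% = DMSO with dimerizer and 100% = rapamycin at 8.4 µM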
An asterisk follows results filed as active. This is a sample that favours compounds with a hit; in the whole collection about 1.9% have one here. Unless noted, no rule for the calls is given here.

`COc1ccc(C(=O)Nc2cccc(-c3cc4ccccc4oc3=O)c2)cc1[N+](=O)[O-]` gave MLLE-PAM2 inh -16.6, GRK2 aptamer HTS 0.0, eIF4H inh -9.9, PABP polyA inh -2.0 and PERK inh 0.0.
`CSc1nc2nc3c(cn2n1)C(=O)CC(c1ccccc1)C3` (stereo not given) gave MLLE-PAM2 inh 3.4, GRK2 aptamer HTS 0.0, eIF4H inh 47.9*, PABP polyA inh 61.4* and PERK inh -0.7.
For O=C(O)c1ccc(COc2ccccc2C=C2C(=O)c3ccccc3C2=O)cc1 the results were MLLE-PAM2 inh 13.2, GRK2 aptamer HTS 0.0, eIF4H inh 0.2, PABP polyA inh 56.2* and PERK inh 0.7.
CCCCNC(=O)/C(C#N)=C/c1ccc(F)cc1F was read as MLLE-PAM2 inh 14.7, GRK2 aptamer HTS 2.0, eIF4H inh -5.8, PABP polyA inh -2.5 and PERK inh 0.9.
For Oc1c(C=Nc2cccc3cccnc23)sc2ccccc12 the results were GRK2 aptamer HTS 0.0, eIF4H inh 125.1*, PABP polyA inh 118.6* and PERK inh 0.7.
`CN(Cc1nc(-c2ccc(Cl)cc2)no1)C(=O)c1ccc2c(c1)OCO2` gave MLLE-PAM2 inh 14.4 and GRK2 aptamer HTS 0.0.
For CC(C)C1CC(C(=O)Nc2ccccc2)C(=O)O1 (stereo not given) the results were MLLE-PAM2 inh -4.7 and GRK2 aptamer HTS 1.0.
For O=C(NCC(NS(=O)(=O)OCC(Cl)(Cl)Cl)c1ccccc1)C(F)(F)F (stereo not given) the results were MLLE-PAM2 inh -0.7, GRK2 aptamer HTS 3.0, eIF4H inh -2.3 and PABP polyA inh 9.6.
For CC(NC(=S)Nc1ccccc1C(F)(F)F)C1CC2CCC1C2 (stereo not given) the results were MLLE-PAM2 inh 45.5*, GRK2 aptamer HTS 0.0, eIF4H inh -5.3, PABP polyA inh 9.7 and PERK inh 0.8.
Screening COc1cc(C2Nc3cccc4cccc(c34)N2)ccc1O returned MLLE-PAM2 inh -10.2, GRK2 aptamer HTS 0.0, eIF4H inh 79.2* and PABP polyA inh 38.9*.
For COc1ccc(-n2c(C)cc(/C=C3\C(=N)N4N=C(CC(=O)N5CCOCC5)SC4=NC3=O)c2C)c(OC)c1 the results were MLLE-PAM2 inh -50.1, GRK2 aptamer HTS 1.0, eIF4H inh 15.4 and PABP polyA inh 13.9.
COc1cc(CCC(=O)Nc2ccc(Br)c(C(F)(F)F)c2)cc(OC)c1OC was read as MLLE-PAM2 inh 0.9, GRK2 aptamer HTS 0.0, eIF4H inh active, PABP polyA inh 100.2* and PERK inh -0.7.
For Cc1cc2ccccc2n1CCNC(=O)C1CC1 the results were MLLE-PAM2 inh 19.7, GRK2 aptamer HTS 32.0, eIF4H inh 111.7 and PABP polyA inh 50.2*.
For O=C(O)CC(C(=O)O)N1C(=O)/C(=C/C=C/c2ccco2)SC1=S (stereo not given) the results were MLLE-PAM2 inh 7.1, GRK2 aptamer HTS 100.0*, eIF4H inh 99.9*, PABP polyA inh 91.1* and PERK inh 2.1.
For CC1CN(C(=O)/C(C#N)=C2\N=C(NC(=O)c3ccccc3Cl)c3ccccc32)CC(C)O1 (stereo not given) the results were eIF4H inh -15.4, PABP polyA inh 2.7 and PERK inh -0.6.
`Cc1cccc(NC(=S)NC(=O)/C=C/c2ccco2)n1` gave MLLE-PAM2 inh 10.9, GRK2 aptamer HTS 3.0, eIF4H inh 56.1*, PABP polyA inh 60.1* and PERK inh -1.4.
CCOC(=O)CCCCC(=O)c1[nH]c(=O)[nH]c1CSc1nc(-c2ccccc2)c(C#N)c(=O)[nH]1 was read as MLLE-PAM2 inh 40.3*, GRK2 aptamer HTS 0.0, eIF4H inh -0.3, PABP polyA inh 23.6 and PERK inh 0.3.
Screening O=C1C2CCCN2C(c2ccco2)N1c1ccc(F)cc1 (stereo not given) returned MLLE-PAM2 inh 8.3, GRK2 aptamer HTS 1.0, eIF4H inh -6.2, PABP polyA inh -15.3 and PERK inh 1.4.
`Cc1cc(C)c(NC(=O)CN2C(=O)NC3(CCc4ccccc43)C2=O)c(Cl)c1` (stereo not given) gave MLLE-PAM2 inh -11.7 and GRK2 aptamer HTS 0.0.
For Cc1ccnc(NS(=O)(=O)c2cc(C(F)(F)F)ccc2Cl)c1 the results were GRK2 aptamer HTS 0.0, eIF4H inh 1.3, PABP polyA inh 5.7 and PERK inh 3.4*.

Assay outcomes (PubChem)
